# Source: PubChem BioAssay AID652018 (The Scripps Research Institute Molecular Screening Center, 2013)
# The source made the active and inactive calls.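 How the source made its calls: active means at least 50% inhibition of LYPLA1 or LYPLA2 at 300 nM, with no off-target enzyme hit at any dose; inactive means under 50% inhibition on both enzymes, or any off-target hit.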
# System: Anti-Targets
# Test: LYPLA1/LYPLA2 inhibition and anti-target count – cell lysate, competitive ABPP, HEK293T proteome, set 2, selectivity assay for LYPLA1 inhibitor project, late-stage follow-up (AID 652018)
# Conditions: competitive ABPP FP-PEG-Rh gel; anti-targets hit, at 10 µM
SMILES,outcome,anti-target count
COc1ccc(N2CCN(C(=O)n3ccnn3)CC2)cc1,inactive,0
O=C(CN1CCN(C(=O)n2ncc(-c3ccc(Br)cc3)n2)CC1)Nc1cc(C(F)(F)F)ccc1Cl,inactive,0
COc1ccc(N2CCN(C(=O)n3ncc(C(O)(c4ccccc4)c4ccccc4)n3)CC2)cc1,active,1
O=C(CN1CCN(C(=O)n2nccn2)CC1)Nc1cc(C(F)(F)F)ccc1Cl,inactive,0
O=C(N1CCN(c2ccc(Br)cc2)CC1)n1ncc(C(O)(c2ccccc2)c2ccccc2)n1,inactive,0
COc1ccc(N2CCN(C(=O)n3ncc(-c4ccccc4)n3)CC2)cc1,inactive,0
O=C(CN1CCN(C(=O)n2nc(Br)c(Br)n2)CC1)Nc1cc(C(F)(F)F)ccc1Cl,inactive,0
COc1ccc(N2CCN(C(=O)n3nccn3)CC2)cc1,inactive,0
O=C(CN1CCN(C(=O)n2cncn2)CC1)Nc1cc(C(F)(F)F)ccc1Cl,inactive,0
O=C(CN1CCN(C(=O)n2cc(-c3ccc(OC(F)(F)F)cc3)nn2)CC1)Nc1cc(C(F)(F)F)ccc1Cl,inactive,0
COc1ccc(N2CCN(C(=O)n3cc(-c4ccc(OC(F)(F)F)cc4)nn3)CC2)cc1,inactive,0
COc1ccc(N2CCN(C(=O)n3cncn3)CC2)cc1,inactive,0
COc1ccc(N2CCN(C(=O)n3ncc(-c4ccc(OC(F)(F)F)cc4)n3)CC2)cc1,inactive,0
COc1ccc(N2CCN(C(=O)n3nc(Br)c(Br)n3)CC2)cc1,active,2
COc1ccc(N2CCN(C(=O)n3cc(C(O)(c4ccccc4)c4ccccc4)nn3)CC2)cc1,active,2
O=C(CN1CCN(C(=O)n2ncc(-c3ccc(-c4ccccc4)cc3)n2)CC1)Nc1cc(C(F)(F)F)ccc1Cl,inactive,0
O=C(CN1CCN(C(=O)n2ncc(-c3ccc(OC(F)(F)F)cc3)n2)CC1)Nc1cc(C(F)(F)F)ccc1Cl,inactive,0
O=C(CN1CCN(C(=O)n2nc(Br)nc2Br)CC1)Nc1cc(C(F)(F)F)ccc1Cl,inactive,0
O=C(CN1CCN(C(=O)n2cc(-c3ccc(-c4ccccc4)cc3)nn2)CC1)Nc1cc(C(F)(F)F)ccc1Cl,inactive,0
O=C(N1CCN(c2ccc(Cl)c(Cl)c2)CC1)n1ncc(C(O)(c2ccccc2)c2ccccc2)n1,inactive,0
COc1ccc(N2CCN(C(=O)n3nc(Br)nc3Br)CC2)cc1,inactive,0
O=C(CN1CCN(C(=O)n2cc(C(O)(c3ccccc3)c3ccccc3)nn2)CC1)Nc1cc(C(F)(F)F)ccc1Cl,inactive,0
O=C(CN1CCN(C(=O)n2ncc(C(O)(c3ccccc3)c3ccccc3)n2)CC1)Nc1cc(C(F)(F)F)ccc1Cl,active,1
